From PubChem BioAssay (NCATS)
Several values for one entry are separate records, joined by “and”; a condition that tells them apart may be missing. Equal values may be shown once.

Assay: qHTS drug screen for cell cycle checkpoint inhibitors in PARPi-resistant BRCA-mutant ovarian cancer cell lines. (AID 1963452)
Settings: PEO1/OlaR viability, CellTiter-Glo luminescence, 96 h; measured here: PEO1 parental Z-AUC; stronger effect = lower value
Outline: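 PEO1, PEO4 and PEO1/OlaR ovarian cancer cells, 600 per well, exposed 96 h at 37C to a dilution series. Viability read by CellTiter-Glo luminescence, normalized to DMSO and empty wells; activity summarized as Z-AUC.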

Structure (SMILES)	Z-AUC
CCOC(=O)[C@@]1(CCCCCCOc2ccc(Cl)cc2)CO1	1.19
Cc1cc(-c2cc(OC(=O)c3ccccc3)ccc2Cl)cc2nnc(Nc3ccc(OCCN4CCCC4)cc3)nc12	0.132
O=C(NCCCNc1nc(Nc2cccc(CN3CCOCC3)c2)ncc1C1CC1)C1CCC1	-0.12
Cc1sc2c(c1C)C(c1ccc(Cl)cc1)=N[C@@H](CC(=O)Nc1ccc(OCCOCCOCCOCCNc3cccc4c3C(=O)N(C3CCC(=O)NC3=O)C4=O)cc1)c1nnc(C)n1-2 (stereo partly specified)	-2.13
Cn1ncc2cc(-c3cnc(N)c(Cl)c3N3CCC4(CCNC4=O)CC3)ccc21	-0.91
C[C@@H]1CN(CC(=O)N2CC(C)(C)c3ncc(Cc4ccc(F)cc4)cc32)[C@@H](CN2CCOC[C@H]2C)CN1	0.908
Cc1nc(NC(=O)N2CCC[C@H]2C(N)=O)sc1-c1ccnc(C(C)(C)C(F)(F)F)c1	-0.228 and -0.204
C[C@@H](c1ccc2nccn2c1)n1nnc2ncc(-c3cnn(C)c3)nc21	-0.0646
Cn1ncc(Cl)c1-c1cc(C(=O)N[C@H](CN)Cc2cccc(F)c2)sc1Cl	0.0445
O=C(NCCCNC(=O)c1ccc[nH]c1=O)c1cc(-c2ccccc2)on1	0.0234
COc1cccc(OCCCN)c1-c1cc(Nc2cnc(C#N)cn2)n[nH]1	-2.4
CCN(c1cc(-c2ccc(CN3CCOCC3)cc2)cc(C(=O)NCc2c(C)cc(C)[nH]c2=O)c1C)C1CCOCC1	0.489
C[C@@H]1COCCN1c1cc(=O)n2c(n1)N(Cc1cncc(Cl)c1)[C@H](C(F)(F)F)CC2	-0.0406
c1cc(-c2cnn3cc(-c4ccc(N5CCNCC5)cc4)cnc23)c2cccnc2c1	-1.26
COc1ccc2nc3n[nH]c(C)c3c(NCCOCCO)c2c1	0.387
COc1ccc(-c2c(C)nn3c(NCCN4CCOCC4)cc(C)nc23)cc1OC	0.787

Structure (SMILES)	Z-AUC
COC(C)(C)CCn1nc(Nc2c(C)cccc2C)c2cnc(Nc3ccc(OCCN4CCCC4)c(F)c3)nc21	-0.494
COc1ccc(CNc2nc(N(CCO)CCO)nc3c2ncn3C(C)C)cc1	-0.866
Cc1nnc(C[C@@H]2C=C(c3ccc(Cl)cc3)c3ccccc3-n3c(C)nnc32)o1	0.533
CC(/C=C/C(=O)NO)=C\[C@@H](C)C(=O)c1ccc(N(C)C)cc1	-0.861
O=C(N[C@H]1CCC[C@H](CO)C1)C1CCN(c2nc3cc(Cl)c(-c4ccc(Cl)cc4)cc3o2)CC1	0.237
CN1CCN(C2CCN(C(=O)Nc3cc(Oc4ccc(NC(=O)C5(C(=O)Nc6ccc(F)cc6)CC5)c(F)c4)ccn3)CC2)CC1	0.13
CCCCNc1ncc(-c2ccc(CN3CCOCC3)cn2)c(NC2CCC(O)CC2)n1 (stereo unspecified)	-1.14
COc1cc2c(cc1OC(C)C)[C@H](c1ccc(Cl)cc1)N(c1ccc(N(C)CC3CCC(N4CCN(C)C(=O)C4)CC3)cc1)C(=O)C2 (stereo partly specified)	0.366
Cn1ncc(Cl)c1-c1cc(C(=O)NC(CN)Cc2ccc(F)c(F)c2)oc1Cl (stereo unspecified)	0.319
O=C(NCC(=O)N1CCCC1)Nc1ccc2cnccc2c1	-0.349
O=C(Nc1ccnc(NC(=O)C2CC2)c1)c1c(Cl)cccc1Cl	-0.966
COCCNCc1ccc(-c2cc3nccc(Oc4ccc(NC(=O)C5(C(=O)Nc6ccc(F)cc6)CC5)cc4F)c3s2)nc1	-0.642
Cc1cc(C(=O)Nc2cc(Nc3ccc4c(/C=C/c5ccccn5)n[nH]c4c3)ccc2F)n(C)n1	-0.196
Cc1[nH]c2ccccc2c1CCNCc1ccc(/C=C/C(=O)NO)cc1	-1.48
OC(c1ccc(-c2ccc(CN3CCN(Cc4ccncc4)CC3)cc2)c(F)c1)(C(F)(F)F)C(F)(F)F	-0.566
